Among the test systems are NCI-H23 lung; NCI-H226 lung; NCI-H322M lung; HOP-62 NSCLC; NCI-H460 lung; HOP-92 NSCLC; 786-0 renal; COLO 205 colon; DU-145 prostate; K-562 leukemia; MALME-3M melanoma; MDA-MB-231 breast; SF-268 CNS; SF-295 CNS; SF-539 CNS; M14 melanoma; RXF 393 renal; NCI-H522 lung; A549/ATCC NSCLC; UACC-257 melanoma.
Common to all, as to test: NCI-60 one-dose screen, 48 h (100 = growth as untreated, 0 = no growth, -100 = all killed)
Common to all, as to details: 10 µM unless noted

This is part of a sample that, as a whole, favours compounds with a hit. Of some 83,000 tested, about 20% had one in any assay.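 In brief: 96-well plates, 48 h treatment, single concentration, percent growth endpoint.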 A number with no mark means an inactive call. Activity calls are given as the source filed them. How the source made its calls: active means growth percent below 10; inactive means the rest.

With `COc1cc(OC)c(C(=O)/C=C/c2cccc(OC(C)=O)c2)cc1CC=C(C)C`, the growth in the assay on NCI-H23 lung is 72.2%; with NCI-H226 lung, 69.6%; in the assay on NCI-H322M lung, 98.9%; in the assay on HOP-62 NSCLC, 114%; with NCI-H460 lung, 89.4%; in the assay on HOP-92 NSCLC, 56.5%. Further, the growth with 786-0 renal was 91.4%; in the assay with COLO 205 colon, 111%; with DU-145 prostate it was 69.2%; with K-562 leukemia it was 16.5%; in the assay on MALME-3M melanoma, 122%; in the assay on MDA-MB-231 breast it was 77.6%. Further, the growth in the assay on SF-268 CNS is 70.4%; in the assay on SF-295 CNS, 97.7%; with SF-539 CNS, 90.6%; in the assay on M14 melanoma it was 87.6%.
In the case of `N/C(=N\O)c1ncc(-c2ccc(C(F)(F)F)cc2)c(NC2CCCCCC2)n1`, the growth in the assay with NCI-H23 lung was -78.9% [100 µM] (active); in the assay on NCI-H226 lung it was -42.4% [100 µM] (active); with NCI-H322M lung, -95.8% [100 µM] (active); in the assay with HOP-62 NSCLC, -74.2% [100 µM] (active); in the assay on NCI-H460 lung it was -64.8% [100 µM] (active); in the assay with HOP-92 NSCLC it was -89.5% [100 µM] (active). In addition, the growth in the assay with 786-0 renal was -91.5% [100 µM] (active); with COLO 205 colon it was -58.2% [100 µM] (active); in the assay with DU-145 prostate it was -96.1% [100 µM] (active); in the assay with K-562 leukemia it was -60.4% [100 µM] (active); in the assay with MALME-3M melanoma it was -92.6% [100 µM] (active); with MDA-MB-231 breast, -66.3% [100 µM] (active). For the same compound, the growth in the assay on RXF 393 renal was -67% [100 µM] (active); in the assay on SF-268 CNS, -89.4% [100 µM] (active); in the assay with SF-295 CNS it was -94.7% [100 µM] (active); in the assay on M14 melanoma it was -91.9% [100 µM] (active).
As to `O=C1Nc2ccc(Br)cc2/C1=N/c1nc(-c2ccccc2)cs1`, the growth in the assay with NCI-H23 lung is 92.4%; with NCI-H226 lung, 75.7%; in the assay with NCI-H322M lung, 88%; in the assay with HOP-62 NSCLC, 53.8%; with NCI-H460 lung, 90.9%; in the assay on NCI-H522 lung it was 71.4%. For the same compound, the growth in the assay on A549/ATCC NSCLC was 80.3%; with 786-0 renal it was 85.2%; with COLO 205 colon, 94.7%; in the assay on DU-145 prostate, 89.3%; in the assay with K-562 leukemia, 82.4%; in the assay with MALME-3M melanoma it was 101%. Also, the growth in the assay on MDA-MB-231 breast was 77%; with RXF 393 renal it was 91.7%; with SF-268 CNS it was 79.5%; in the assay with SF-295 CNS it was 102%; in the assay on SF-539 CNS it was 98.6%; in the assay on UACC-257 melanoma it was 78.2%.
Regarding `COc1ccc2nc(-c3ccc(-c4noc(-c5ccc(Cl)cc5)n4)cc3)[nH]c2c1`, the growth in the assay with NCI-H23 lung is 63.7%; with NCI-H226 lung, 93.4%; in the assay with NCI-H322M lung, 67.5%; in the assay with HOP-62 NSCLC, 97.4%; in the assay with NCI-H460 lung, 79.1%; in the assay with NCI-H522 lung it was 88.6%. Also, the growth with A549/ATCC NSCLC is 72.8%; with 786-0 renal, 98.5%; in the assay on COLO 205 colon, 67.8%; in the assay with DU-145 prostate, 48%; in the assay with K-562 leukemia, 45.1%; in the assay with MALME-3M melanoma, 37.1%. Also, the growth was 75.6% in the assay with MDA-MB-231 breast; 103% in the assay with RXF 393 renal; 63.4% in the assay on SF-268 CNS; 87.5% with SF-295 CNS; 77.2% in the assay on SF-539 CNS; 74.5% with UACC-257 melanoma.
With `C/C(=N\Nc1ccc([N+](=O)[O-])cn1)c1ccc(N)cc1`, the growth with NCI-H23 lung is 109%; with NCI-H226 lung, 109%; with NCI-H322M lung it was 120%; in the assay with HOP-62 NSCLC, 109%; in the assay with NCI-H460 lung, 110%; in the assay with NCI-H522 lung, 85.8%. Further, the growth is 96.1% with A549/ATCC NSCLC; 99.7% in the assay on 786-0 renal; 104% in the assay with COLO 205 colon; 116% with DU-145 prostate; 13.8% in the assay on K-562 leukemia; 133% in the assay on MALME-3M melanoma. The growth was 88.9% in the assay with MDA-MB-231 breast; 132% in the assay with RXF 393 renal; 94.4% with SF-268 CNS; 128% in the assay with SF-295 CNS; 93.7% in the assay on SF-539 CNS; 105% in the assay with UACC-257 melanoma.
For `S=C(Cc1ccccc1)N1CCN(c2ccccc2Cl)CC1`, the growth in the assay on NCI-H23 lung is 100%; with NCI-H226 lung, 96.9%; in the assay with NCI-H322M lung, 96.3%; with HOP-62 NSCLC it was 105%; in the assay on NCI-H460 lung, 107%; with NCI-H522 lung it was 88.2%. The growth with A549/ATCC NSCLC was 95.1%; in the assay with 786-0 renal, 96.7%; in the assay on COLO 205 colon, 109%; with DU-145 prostate, 102%; in the assay with K-562 leukemia, 89.8%; in the assay on MALME-3M melanoma it was 95.2%. Besides, the growth with MDA-MB-231 breast was 100%; in the assay with RXF 393 renal it was 117%; in the assay on SF-268 CNS it was 95.2%; in the assay with SF-295 CNS it was 90.7%; in the assay with SF-539 CNS it was 105%; in the assay on UACC-257 melanoma it was 110%. The growth in the assay with M14 melanoma is 99.1%.
For the compound `O=C(CCCCCCN1CC(=O)N2[C@@H](c3ccc(Cl)c(Cl)c3)c3[nH]c4ccccc4c3C[C@H]2C1=O)NO`, the growth is 54% in the assay with NCI-H23 lung; 84.8% in the assay on NCI-H226 lung; 53.5% in the assay with NCI-H322M lung; 54.1% in the assay with HOP-62 NSCLC; 39.1% in the assay with NCI-H460 lung; 17.8% in the assay with NCI-H522 lung. The growth with A549/ATCC NSCLC was 79.9%; with 786-0 renal, 71.8%; in the assay on COLO 205 colon, 58.9%; in the assay with DU-145 prostate, 56.7%; in the assay with K-562 leukemia, 17.9%; in the assay with MALME-3M melanoma, 40%. The growth in the assay on MDA-MB-231 breast is 44.4%; with RXF 393 renal, 36.5%; in the assay with SF-268 CNS, 74.7%; in the assay on SF-295 CNS, 61.8%; with SF-539 CNS, 52%; with UACC-257 melanoma it was 65.5%.
In the case of `CCCCCCCCN(CCCCCCCC)C(=O)CCl`, the growth with NCI-H23 lung was 70.6%; in the assay with NCI-H226 lung it was 96.8%; with NCI-H322M lung it was 108%; in the assay on HOP-62 NSCLC, 113%; in the assay on NCI-H460 lung, 102%; in the assay on NCI-H522 lung, -50.5% (active). In addition, the growth with A549/ATCC NSCLC was 114%; in the assay on 786-0 renal, 80.6%; in the assay on COLO 205 colon, 108%; with DU-145 prostate, 110%; in the assay on K-562 leukemia, 105%; with MALME-3M melanoma, 84.8%. The growth in the assay on MDA-MB-231 breast is 104%; in the assay with RXF 393 renal, 103%; in the assay with SF-268 CNS, 99%; with SF-295 CNS it was 106%; with SF-539 CNS, 106%; with UACC-257 melanoma it was 112%.
Turning to `C#Cc1cccc(Nc2nc3cc([N+](=O)[O-])ccc3nc2Nc2ccc(O)cc2)c1`, the growth with NCI-H23 lung was 9.92% (active); with NCI-H226 lung it was 50.3%; in the assay on NCI-H322M lung it was 16.8%; in the assay with HOP-62 NSCLC, 21.4%; with NCI-H460 lung, -24% (active); with NCI-H522 lung, -53.6% (active). Besides, the growth with A549/ATCC NSCLC is 11.3%; in the assay with 786-0 renal, -11.7% (active); in the assay on COLO 205 colon it was -49.9% (active); with DU-145 prostate, 23.3%; in the assay with K-562 leukemia, -30% (active); in the assay with MALME-3M melanoma, 51.2%. Besides, the growth was -48.2% (active) with MDA-MB-231 breast; 54.8% in the assay on RXF 393 renal; 27.3% with SF-268 CNS; 1.66% (active) in the assay with SF-295 CNS; 21.8% in the assay with SF-539 CNS; 25.9% with UACC-257 melanoma. Moreover, in the assay with M14 melanoma, the growth is -52.5% (active).
